# Source: PubChem BioAssay (NCATS)
# Values joined by “and” are separate entries in the source; they are usually repeats but may differ in a detail not shown here. Identical values can stand only once. Active and inactive are the calls of the source.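 Rule for the calls: active = compounds whose dose series gives a full or clear partial fitted curve of increased nuclear translocation; inconclusive = weak partial curve or effect only at the top dose; inactive = no dose-dependent translocation response.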
# Target: Glucocorticoid receptor (Homo sapiens) (UniProt P04150)
# Experiment: GR-GFP Redistribution (AID 450)
# Details: U2OS GR-GFP nuclear translocation, laser cytometry, 2 h
# Excerpt: NIH Molecular Libraries Screening Centers Network [MLSCN]
# NIH Chemical Genomics Center [NCGC]
# The glucocorticoid receptor (GR) Redistribution assay (BioImage) enables the visualization of GR cytoplasmic to nuclear translocation by the use of a GR-GFP fusion. GR is normally cytosolic, however ligands such as dexamethasone, cause nuclear translocation where the protein binds to response elements and interacts with various co-factors to modulate transcription. Because both functional agonists and antagonists can induce nuclear translocation, this assay can detect ligands regardless of their effects on gene expression. GR-GFP expressing U20S cells were used here. Dexamethasone was the positive control for translocation and data normalization. Detection of nuclear translocation was performed in 1536-well plates using the Acumen laser scanning plate cytometer (TTP LabTech). Validation of this assay and a detailed protocol have been described.
# NCGC Assay Protocol Summary:
# GR-GFP U2OS cells were maintained in DMEM with Glutamax and high glucose, 1% v/v penicillin-streptomycin, and 0.5 mg/mL Geneticin. For cell culture, 10% […] fetal bovine serum (FBS) was used (Invitrogen #26140-079). For cell plating 10% dextran, charcoal-stripped FBS (Hyclone SH30068.03) was used. U2OS cells were trypsin treated, suspended in medium, and passed through a 40 um basket filter. The cells were seeded at 600 cells/5 uL/well into clear-bottom black sided 1536-well plates and incubated for approximately 20 hrs, 37degC, 5%, CO2 in a tissue culture incubator. Twenty-three nL of compound was delivered by pin tool and the plates were incubated as above for 2 hrs. The compounds were tested as a 7-point titration ranging from 46 uM to 0.6 nM. The cells were fixed using the Kalypsys Washer/Dispenser station. The fixing protocol involved aspiration of the cell media, addition of 6 uL/well of PBS, aspiration of PBS, addition of 5uL/well of 100% methanol, aspiration of methanol, and addition of 3 uL/well PBS with 1.5 uM propidium iodide (PI). The plates were read by the Acumen Explorer using a 1 x 8 um scan of the whole well area. PI fluorescence triggered the collection of PI and GFP signals. A nuclei population was defined by a 10 to 100 um width and depth filter that eliminated small and large fluorescent particles. Two subpopulations of nuclei were then defined by peak intensity of GFP fluorescence to obtain translocated and untranslocated objects. The number of translocated objects was used for data normalization.
# Keywords: NIH Roadmap, MLSCN, MLI, MLSMR, sOGT, qHTS, NCGC
# Potency is the fitted concentration of half-maximal effect.
# Sequence of Glucocorticoid receptor (Homo sapiens) (P04150 whole entry, looked up): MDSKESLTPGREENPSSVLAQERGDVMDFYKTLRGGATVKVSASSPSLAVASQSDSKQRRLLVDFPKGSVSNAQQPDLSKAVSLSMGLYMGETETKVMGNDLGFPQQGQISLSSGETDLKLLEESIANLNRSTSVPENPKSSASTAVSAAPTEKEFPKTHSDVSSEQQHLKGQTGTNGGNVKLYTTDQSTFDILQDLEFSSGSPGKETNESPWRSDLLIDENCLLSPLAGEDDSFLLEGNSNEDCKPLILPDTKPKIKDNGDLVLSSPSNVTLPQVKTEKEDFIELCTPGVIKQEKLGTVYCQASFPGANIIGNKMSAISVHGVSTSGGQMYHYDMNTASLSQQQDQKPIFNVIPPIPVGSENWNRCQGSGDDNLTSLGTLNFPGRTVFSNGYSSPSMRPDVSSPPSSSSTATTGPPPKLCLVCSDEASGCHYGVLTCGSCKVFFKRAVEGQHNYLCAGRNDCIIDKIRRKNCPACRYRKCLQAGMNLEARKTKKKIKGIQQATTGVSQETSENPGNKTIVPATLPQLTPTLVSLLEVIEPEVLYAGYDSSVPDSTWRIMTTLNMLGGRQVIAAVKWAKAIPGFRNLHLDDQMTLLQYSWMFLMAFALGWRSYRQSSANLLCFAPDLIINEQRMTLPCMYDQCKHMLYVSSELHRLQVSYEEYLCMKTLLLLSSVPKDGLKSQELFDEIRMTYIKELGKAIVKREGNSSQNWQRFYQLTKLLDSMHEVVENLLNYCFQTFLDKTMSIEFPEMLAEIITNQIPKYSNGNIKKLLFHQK
row,SMILES,Potency
1,CCCCC(C=O)NC(=O)C(CC(C)C)NC(=O)OCc1ccccc1 (centres undefined),> 46 µM (inactive)
2,NC(=O)c1nnn(Cc2cc(Cl)c(C(=O)c3ccc(Cl)cc3)c(Cl)c2)c1N,> 46 µM (inactive)
3,CN[C@H]1[C@@H](O[C@@H]2[C@H](O[C@@H]3[C@@H](O)[C@@H](O)[C@@H](N=C(N)N)[C@@H](O)[C@@H]3N=C(N)N)O[C@H](C)[C@@]2(O)C=O)O[C@@H](CO)[C@@H](O)[C@H]1O,> 20.6 µM (inactive)
4,CN(C)CCN(Cc1ccc(Cl)cc1)c1ccccn1,> 20.6 µM (inactive)
5,O=S(=O)(O)c1ccc2cc(N=Nc3cc(S(=O)(=O)O)c4cccnc4c3O)ccc2c1,> 46 µM (inactive)
6,CN1CCN2c3ncccc3Cc3ccccc3C2C1 (centres undefined),> 46 µM (inactive)
7,COc1nccc(-c2c(-c3ccc(F)cc3)ncn2C2CCC(O)CC2)n1 (centres undefined),> 46 µM (inactive)
8,CC(NCCc1ccc(O)cc1)C(O)c1ccc(O)cc1 (centres undefined),> 20.6 µM (inactive)
9,NS(=O)(=O)c1cc(Cl)c(Cl)c(S(N)(=O)=O)c1,> 20.6 µM (inactive)
10,O=c1cc(-c2ccc(O)c(O)c2)oc2cc(O)cc(O)c12,> 20.6 µM (inactive) and > 46 µM (inactive)
11,Cc1cc2nc3c(=O)[nH]c(=O)nc-3n(CC(O)C(O)C(O)CO)c2cc1C (centres undefined),> 20.6 µM (inactive)
12,CN(C)c1ccccc1CN1CCCN(Cc2ccccc2N(C)C)C1c1ccncc1,> 46 µM (inactive)
13,C=C1c2cccc(O)c2C(O)=C2C(=O)[C@@]3(O)C(O)=C(C(N)=O)C(=O)[C@@H](N(C)C)[C@@H]3[C@@H](O)[C@H]12,> 20.6 µM (inactive)
14,Cc1cc(NC(=O)Nc2ccc(N(C)C)cc2)c2cc(F)cc(F)c2n1,> 46 µM (inactive)
15,COc1ccc(CCN(C)CCCOc2ccc(S(=O)(=O)c3[nH]c4ccccc4c3C(C)C)cc2)cc1OC,> 46 µM (inactive)
16,CC1C(=O)OC2C(O)C34C5CC(C(C)(C)C)C36C(OC(=O)C6O)OC4(C(=O)O5)C12O (centres undefined),> 46 µM (inactive)
17,CCC(=C(CC)c1ccc(O)cc1)c1ccc(O)cc1,> 20.6 µM (inactive)
18,CCCCC[C@H](O)C=C[C@H]1[C@H](O)CC(=O)[C@H]1CCCCCCC(=O)O,> 46 µM (inactive)
19,Cc1ccc(NC(=O)c2cccc(N(C)C)c2)cc1NC(=O)c1ccc(O)cc1,> 46 µM (inactive)
